Hit rate of the full screen: of about 360,000 compounds, about 1,700 (0.47%) were called active. Rule as the data show it: active = activation above about 15%; inactive = the rest. Shown is part of a subset that was picked to be rich in actives.

This test can be described thus: counter-screen for M1 agonists: effect in parental CHO-K1 cells (AID 602248).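 Also: untransfected CHO-K1 host cells lacking M1 receptor as counterscreen.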 Particulars: Fluo-8 calcium fluorescence, at 3 µM, hits give high values, scaled to maximal ATP response, vehicle zero.
Turning to `COc1ccc2c(c1)CCC/C2=N\OC(=O)c1ccccc1F`, the activation was 1.78% (inactive). Take `N#Cc1c(-c2ccc(F)cc2)cc(C2CC2)nc1SCC(=O)c1cccs1`: the activation is 0.07% (inactive). For `COc1ccc(-c2n[nH]c(C)c2-c2ccccc2OC)c(O)c1`, the activation was 15.4% (active).

Take `COc1ccccc1N1CCN(c2ncnc3sc(C)c(-c4ccccc4)c23)CC1`: the activation is 0.5% (inactive). For `COc1ccc([C@H]2C[C@@H](n3cc(COC(=O)c4ccccc4)nn3)[C@H](O)CN2C(=O)c2cccs2)cc1` the value was 4.74% (inactive). On to `Nc1cc(=O)n(Cc2ccccc2)c(=O)n1Cc1ccccc1`, for which the activation was 0.11% (inactive). Regarding `COc1ccc(/C(N)=N/OC(=O)CCCc2ccccc2)cc1`, the activation was -0.55% (inactive). As for `Cn1c(Nc2ccc(F)cc2)nc2cc(-c3ccsc3)sc2c1=O`, the activation is 1.38% (inactive). With `O=C1NC[C@H](CCCCN2C[C@H](Cc3ccc(O)cc3)N(CCc3ccccc3)C(=O)C2=O)N(CCc2ccccc2)C1=O`, the activation was 0.62% (inactive). Consider `O=C(Nc1ccc(Cl)cc1)Nc1ccc(Oc2cccnc2)nc1`, for which the activation is 15.9% (active). With `CC1CCc2[nH]c3ccc(C(=O)N(C)CC(=O)Nc4cccc(F)c4)cc3c2C1` (stereo not given), the activation is 2.26% (inactive). For `O=C(/C=C/c1c(F)cccc1Cl)Nc1nn[nH]n1` the value was 22% (active).

In the case of `COCCN(C(=O)CCC(=O)Nc1nccs1)C(C(=O)NCCC(C)C)c1ccc(F)cc1` (stereo not given), the activation is 0.22% (inactive).

For the compound `COc1cccc(CNn2cn[nH]c2=S)c1OCc1ccccc1`, the activation is 1.05% (inactive). Consider `Cc1ccc(S(=O)(=O)N(C)CC(=O)NCCc2c[nH]c3ccccc23)cc1`, for which the activation is 6.95% (inactive).

With `CSc1c(SCc2ccccc2)cnn(Cc2ccccc2)c1=O`, the activation is 18.2% (active). As to `CCCCC(=O)NNC(=S)NC(=O)C(c1ccccc1)c1ccccc1`, the activation is 86% (active).

For the compound `COc1cncc(-c2cnc3sc(NCCc4ccccn4)nn23)c1`, the activation is 0.67% (inactive). Turning to `COc1ccccc1CCC(=O)NNC(=O)c1ccncc1`, the activation is 0.44% (inactive). In the case of `Cc1ccc(S(=O)(=O)N2CCC3(CC2)OCCO3)c(C)c1`, the activation was 0.97% (inactive). For `Cc1ccc(-c2cccc([C@H]3[C@@H]4C=CC[C@@H](C)[C@@H]4C(=O)N3Cc3ccccc3)c2)cc1` the value was 0.28% (inactive); for `O=C(COc1ccccc1[N+](=O)[O-])NC1CC1`, 1.25% (inactive); for `O=C(CSc1ccc(-c2ccco2)nn1)Nc1cccc(F)c1`, 16.7% (active). As to `CCOc1ccccc1NC(=S)NC(=O)CCc1ccccc1`, the activation is -0.34% (inactive). For `CC(C)C(=O)Nc1ccc2c3c(cccc13)CC2` the value was -0.06% (inactive).

With `COc1cc(OC)cc(C(=O)NNC(=O)CCOc2ccccc2OC)c1`, the activation was 0.49% (inactive).

Regarding `CC/C(=N\NC(=S)NC(C)C)c1ccc(OC(F)F)cc1`, the activation was 0.04% (inactive).

As for `CN1CCN(C(=O)c2cnn(-c3ccccc3)c2NC(=O)c2ccc([N+](=O)[O-])cc2)CC1`, the activation is 0.79% (inactive).

Take `CCOC(=O)c1c(C)oc(C)c(C(=O)OCC)c1=O`: the activation is 0.16% (inactive). `CC(=O)c1c(C)[nH]c(C(=O)OCC(=O)Nc2c(C)n(C)n(-c3ccccc3)c2=O)c1C`: the activation was 0.66% (inactive).

In the case of `CCNC(=O)N1CCN(S(=O)(=O)c2ccc3c(c2)OCCCO3)CC1`, the activation was 1.28% (inactive).

In the case of `Cc1cc(CN(C)C(=O)c2cc(COc3ccc(C)c(C)c3)on2)n[nH]1`, the activation was 1.86% (inactive).

`C=CC(=O)OCCOCCOCCOCCOC(=O)C=C`: the activation was 0.44% (inactive). Regarding `CCOC(=O)N1CCN(C(=O)c2ccc3c(c2)N(Cc2ccc(C)cc2)CCS3)CC1`, the activation is 1.01% (inactive). For the compound `CN(C)c1ccc(CSc2ccccc2)cc1`, the activation is -0.35% (inactive). For `COc1cc(C(=O)NCc2ccc3c(c2)cc(C)n3C)cc(OC)c1OC`, the activation was -0.48% (inactive).

As to `O=C(/C=C/c1c(Cl)cccc1Cl)NCc1ccccc1`, the activation is 0.05% (inactive). Turning to `NS(=O)(=O)c1ccc(NC(=O)COC(=O)c2c3c(nc4ccccc24)/C(=C\c2ccc4c(c2)OCO4)CCC3)cc1`, the activation was 17.2% (active).

`CC(=O)c1ccc(NC(=S)NC(=O)CC(C)C)cc1`: the activation was 16.1% (active). As for `O=C(NCc1ccc2c(c1)OCO2)C(=O)NCC1OCCN1S(=O)(=O)c1ccc(F)cc1` (stereo not given), the activation is 1.05% (inactive). For `CCOC(=O)C1CCN(CCC(=O)Nc2cccc(C)c2)CC1`, the activation was 6.98% (inactive). As for `CC(C)NC(=O)c1ccc(Sc2ccccc2)c([N+](=O)[O-])c1`, the activation is -0.3% (inactive).

Turning to `COc1cccc(CNc2nc(NCc3ccccc3OC)nc3ccsc23)c1`, the activation is 8.82% (inactive). On to `O=C(NCCc1ccccn1)c1cc(C(=O)C2CCCCC2)c[nH]1`, for which the activation is 0.74% (inactive). On to `Cn1c2c(c(=O)n(C)c1=O)C(c1cccc([N+](=O)[O-])c1)Nc1ccccc1O2` (stereo not given), for which the activation is 0.17% (inactive). On to `CCc1ccccc1NC(=O)CN(C)S(=O)(=O)c1ccc2c(c1)c(=O)n(C)c(=O)n2C`, for which the activation is 1.14% (inactive).

For the compound `N#CC1(NC(=O)COC(=O)CCN=C2NS(=O)(=O)c3ccccc32)CCCCC1`, the activation was 1.21% (inactive). For `Clc1ccc(CSc2nnc([C@@H]3CCCN3)o2)cc1`, the activation was 0.78% (inactive). Take `Oc1ccccc1N1CCN(c2ncnc3sc(-c4ccccc4)cc23)CC1`: the activation was 18.6% (active). For `COc1ccc(OC)c(S(=O)(=O)Nc2ccccc2F)c1` the value was 0.21% (inactive); for `Cc1nn(C(C)C(=O)N2CCOCC2)c(=O)c2nn(-c3ccccc3)c(C)c12` (stereo not given), 2.09% (inactive); for `Cc1cc(F)ccc1S(=O)(=O)Nc1ncnc2scc(-c3ccc(F)cc3)c12`, 0.74% (inactive). Consider `COC(=O)c1nc2n(n1)C(c1ccc([N+](=O)[O-])cc1)C(C(=O)Nc1ccc(Cl)cc1)=C(C)N2` (stereo not given), for which the activation is 0.7% (inactive). As for `O=C(NCc1ccco1)c1cccc(-c2ccc3nncn3c2)c1`, the figure is 0.29% (inactive); as for `COc1ccc(CCNC(=O)C(=O)NCC2CCNCC2)cc1OC`, 1.91% (inactive). For `CC(=O)c1cccc(NC(=O)[C@@H](NC(N)=O)C(C)C)c1` the value was -0.09% (inactive). For `COc1cc(OC)c(S(=O)(=O)Nc2ccccc2C(=O)O)cc1S(=O)(=O)Nc1ccccc1C(=O)O`, the activation is 15.1% (active). As to `COc1ccc(Br)cc1CN(C)CC(=O)Nc1cc(Cl)cc(Cl)c1`, the activation is 18.5% (active). For `O=C(COC(=O)c1ccc(Cl)nc1)NCc1ccc2c(c1)OCO2` the value was 1.56% (inactive); for `CC(=O)c1ccccc1NC(=O)COC(=O)C1COc2ccccc2O1` (stereo not given), 0.64% (inactive). As for `COC(=O)c1c(C)c(C)nc(N)c1C#N`, the activation was 0.12% (inactive). As for `Cc1ccc(OCc2cc(C(=O)N(C)CCn3ccnc3C)no2)cc1C`, the figure is 3.36% (inactive).

As for `Cc1cc(C)c(/C=C2\C(=O)Nc3ccccc32)[nH]1`, the activation is 24.4% (active).

For `CC(=O)NC(=S)NNC(=O)c1ccc(Br)cc1`, the activation was -0.94% (inactive). Consider `c1ccc2c(c1)OCC(CNc1ncnc3nc[nH]c13)O2` (stereo not given), for which the activation was 109% (active). Regarding `CC(Oc1ccc2ccccc2c1)C(=O)NNC(=S)NC(=O)c1ccco1` (stereo not given), the activation is 33.6% (active). As to `O=C(NNC(=S)NC(=O)c1cn(-c2ccccc2)nc1-c1ccccc1)c1ccncc1`, the activation was 29.6% (active). Take `CN(c1ccc(OCC(=O)NC2=NCCS2)cc1)S(=O)(=O)c1ccc(F)cc1`: the activation was 6.36% (inactive). Take `COc1ccc(CNC(=O)COC(=O)c2ccc(C)c(S(=O)(=O)N3CCOCC3)c2)cc1OC`: the activation is 3.58% (inactive). Consider `OCC[C@H]1C[C@H](O)[C@@H](O)[C@]2(Cc3ccccc3CO2)O1`, for which the activation was 0.07% (inactive). For `Cc1cc(=O)n2nc(N3CCCC(C(=O)NCc4ccc(Cl)cc4)C3)sc2n1` (stereo not given) the value was 0.13% (inactive); for `COc1ccc2c(c1)[C@H]1[C@H](CO2)[C@H](c2ccccc2)[C@]2(C)C(=O)Nc3cc(F)c(F)cc3C(=O)N12`, 0.27% (inactive); for `Cn1nnnc1SCC(=O)NNC(=O)c1ccc(Br)cc1`, -0.47% (inactive). As to `Cn1c(N)cc(=O)n(C)c1=S`, the activation is -0.09% (inactive). Consider `CCOc1ccc(NS(=O)(=O)c2ccc(C(=O)NC3CCN(Cc4ccccc4)CC3)cc2)cc1`, for which the activation was 15.3% (active). Consider `COc1ccccc1S(=O)(=O)c1c(C)cc(C)[nH]c1=O`, for which the activation is 0.65% (inactive).

With `Fc1ccccc1CNC(=S)Nc1ccc(Cl)cc1`, the activation was 11.3% (inactive).

Take `N#C/C(=C/c1ccc(N2CCCCC2)o1)C(=O)NCCc1c[nH]c2ccccc12`: the activation was 24.1% (active). On to `Cc1nc(NC(CC(C)C)C(=O)O)c2nc(C)oc2n1` (stereo not given), for which the activation is -0.16% (inactive).

Turning to `CCCOCC(O)CC(CC)C(=O)NNC(=S)Nc1ccccc1` (stereo not given), the activation was 0.03% (inactive). As for `C=CCNC(=O)/C=C/c1ccc(C(C)C)cc1`, the figure is -0.17% (inactive); as for `N#C/C(=C\c1ccc(N2CCOCC2)o1)C(=O)N1CCOCC1`, 4.52% (inactive); as for `CN(Cc1cccnc1)C(=O)c1cc(COc2ccc3ncccc3c2)on1`, 17.9% (active). For `COc1c(N2CCN(C(=S)Nc3ccccc3F)C(C)C2)c(F)cc2c(=O)c(C(=O)O)cn(C3CC3)c12` (stereo not given) the value was 0.37% (inactive). For the compound `O=C(/C=C(O)/C=C/c1ccc(O)cc1)/C=C/c1ccc(O)cc1`, the activation was 46.7% (active). As to `CCN(Cc1nc2ccccc2c(=O)[nH]1)Cc1cc(=O)oc2cc(C)c(C)cc12`, the activation was 2.83% (inactive). Regarding `COc1ccc(CN2C(=O)C(CC(=O)NC3CCCCC3)CC(C(=O)N3CCOCC3)=C2C)cc1` (stereo not given), the activation is 0.65% (inactive). With `CN(C)c1ccc(C(CNC(=O)c2ccc(F)cc2)c2c[nH]c3ccccc23)cc1` (stereo not given), the activation was 0.33% (inactive).

As to `CCCc1ccc(OCC(=O)NNC(=S)NC(=O)c2ccco2)cc1`, the activation is 7.19% (inactive). Consider `CC1CCC2(CC1)NC(=O)N(CC(=O)c1ccc3c(c1)OCO3)C2=O` (stereo not given), for which the activation was 1.72% (inactive).

Values taken from PubChem BioAssay AID602248 (The Scripps Research Institute Molecular Screening Center, 2012).
